Our source for the growth inhibition values is PubChem BioAssay (NCI).

Test [1] in a line: NCI Yeast Anticancer Drug Screen. Data for the rad50 strain (AID 155).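 Note: 0% = growth of vehicle-only cultures of the same strain.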 Particulars: S. cerevisiae rad50 strain growth inhibition, stronger effect = higher value; at 50.0 µM unless noted. The method, boiled down: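 A DNA repair-deficient yeast mutant serves as the test organism; compound-induced growth inhibition is calculated against vehicle-treated cells.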
Test [2] can be described thus: NCI Yeast Anticancer Drug Screen. Data for the mec2-1 strain (AID 157). The conditions noted are these: S. cerevisiae mec2-1 strain, stronger effect = higher value; at 50.0 µM unless noted. The method, boiled down: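 Using mec2-1 yeast: add compound, measure growth, express inhibition versus vehicle-treated cultures.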
Test [3] is described as follows: NCI Yeast Anticancer Drug Screen. Data for the sgs1 mgt1 strain (AID 161).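 Note: 0% = growth of cultures given vehicle only.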 The conditions noted are these: S. cerevisiae sgs1 mgt1 strain, stronger effect = higher value; at 50.0 µM unless noted. The method, boiled down:
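Compounds are added to genetically altered yeast, and growth is compared with cultures given vehicle alone to give percent inhibition.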

The nature of test [4]: NCI Yeast Anticancer Drug Screen. Data for the cln2 rad14 strain (AID 165).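 Note: 0% = growth equal to vehicle treated cultures.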 The conditions noted are these: S. cerevisiae cln2 rad14 strain, stronger effect = higher value; at 50.0 µM unless noted. A digest of the protocol:
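Yeast strain cln2 rad14, bearing defects in cell cycle control and DNA repair, serves as the test system; values reflect growth inhibition compared with vehicle.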

A short description of test [5]: NCI Yeast Anticancer Drug Screen. Data for the bub3 strain (AID 167). Particulars: S. cerevisiae bub3 mutant strain, stronger effect = higher value; at 50.0 µM unless noted. The method, boiled down: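 Inhibition values come from growth of compound-treated mutant yeast normalised to vehicle-treated controls.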
Test [6] in a line: NCI Yeast Anticancer Drug Screen. Data for the mlh1 rad18 strain (AID 175). The conditions noted are these: S. cerevisiae mlh1 rad18 strain growth inhibition, stronger effect = higher value; at 50.0 µM unless noted. A digest of the protocol:
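Steps: expose repair-defective yeast to compound; measure growth; express inhibition against vehicle-treated controls.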

“And” between values parts separate entries of the source, which are not always exact repeats. Equal entries are not always repeated. Compounds without any hit were thinned out: in the full panel of roughly 79,000, 15% have a hit. Unmarked numbers belong to inactive results. The source made the active and inactive calls. Cut-off read from the data, not from the text of the source: active = growth inhibition above about 70%; inactive = the rest. Where a SMILES comes first, the peptide text is derived from it. The star is where a group is joined. Cbz = O=C(OCc1ccccc1)*

As to `COc1ccc2c(CSc3ncnc4nc[nH]c34)cc(=O)oc2c1`, the growth inhibition in test [1] is 12.4%; in test [2], 21.8%; in test [3] it was 13.1%; in test [4], -14.7%; in test [5] it was 25.4%; in test [6], 34.9%.

On to `COc1cc(C2c3cc4c(c(OC)c3CC3COC(=O)[C@@H]32)OCO4)cc(OC)c1O` (some centres not stated), for which the growth inhibition in test [1] is 85.9% (active); in test [2], 86.2% (active); in test [3], 80.5% (active); in test [4], 76.3% (active); in test [5] it was 82.8% (active); in test [6], 87.7% (active).

Take `O=C1NC(=O)[C@@]2(CC[C@@H](O)C2)c2ccncc21`: the growth inhibition in test [1] is 3.55%; in test [2], -42.6%; in test [3], -10.2%; in test [4] it was 16.4%; in test [5] it was -33.2%; in test [6], -86.5%.

In the case of `CC(CCC#CC(=O)O)OC1CCCCO1` (configuration not stated), the growth inhibition in test [1] is -14.9%; in test [2], -33%; in test [3], -2.05%; in test [4], 2.95%; in test [5], -15.1%; in test [6] it was -14.2%.

On to `O=C1c2cc(F)ccc2-c2c(F)ccc(F)c21`, for which the growth inhibition was 38.1% in test [1]; 8.7% in test [2]; 27.7% in test [3]; 11.1% in test [4]; 23.6% in test [5]; 23.5% in test [6].

Turning to `COc1ccc(OC2OC(CO)C(O)C(O)C2O)cc1` (configuration not stated), the growth inhibition is 8.9% in test [1]; -0.1% in test [2]; -4.3% in test [3]; 18.1% in test [4]; 6.5% in test [5]; -50.6% in test [6].

As for `COc1cccc(N)c1N`, the growth inhibition is 21.4% in test [1]; -15.2% in test [2]; -3.6% in test [3]; 4.6% in test [4]; -16.9% in test [5]; -9.2% in test [6].

`CC(=O)Nc1cc(NC(C)=O)c2ccc(=O)[nH]c2c1O`: the growth inhibition in test [1] is -2.9%; in test [2], -3.6%; in test [3], -3.55%; in test [4] it was -8.25%; in test [5], 15.3%; in test [6], 5.3%.

`C=CC(=O)Nc1ccccc1`: the growth inhibition in test [1] is 16.4%; in test [2], -8.05%; in test [3], 8.25%; in test [4] it was -8.35%; in test [5], -10%; in test [6], 5.55%.

Regarding `O=C(O)CCNC(=O)CNC(=O)OCc1ccccc1`, the growth inhibition in test [1] is 3.9%; in test [2], 10.6%; in test [3], -2.85%; in test [4], 5.55%; in test [5] it was -0.25%; in test [6] it was -9.65%.

Turning to `COc1cccc(C(=O)c2ccncc2C)c1OC`, the growth inhibition in test [1] is -14.6%; in test [2], -4.45%; in test [3], 9.95%; in test [4], -7.95%; in test [5], 28%; in test [6], -8.1%.

With `C=CCN(N=O)C(=O)N(CCCCC(NC(C)=O)C(=O)NCc1ccccc1)Cc1ccccc1` (configuration not stated), the growth inhibition was -0.95% in test [1]; -13.1% in test [2]; -21.4% in test [3]; -26.5% in test [4]; -22.3% in test [5]; -17.1% in test [6].

`CCN(CC)CCCCCCNc1cc(OC)c(OC)c2c(C)ccnc12`: the growth inhibition in test [1] is 23.6%; in test [2], 18.1%; in test [3], 5.6%; in test [4], -14.4%; in test [5] it was -1.8%; in test [6], 28.2%.

For `Oc1ccc(C(Cc2ccccc2)NCc2ccccc2)cc1` (configuration not stated), the growth inhibition in test [1] is -8.15%; in test [2], 14.6%; in test [3] it was 15.7%; in test [4] it was -12.6%; in test [5], 5.25%; in test [6] it was 17.9%.

With `O=C1CCC(=O)N1C(c1ccccc1)c1ccccc1`, the growth inhibition is -10.4% in test [1]; 6.95% in test [2]; 5.85% in test [3]; -30.9% in test [4]; 20.9% in test [5]; -6.2% in test [6].

As for `NC(=O)C(Cc1ccccc1)NC(=O)C(Cc1ccccc1)NC(=O)C(Cc1ccccc1)NC(=O)OCc1ccccc1` (stereo not drawn) (Cbz-Phe-Phe-Phe-NH2; configuration not given here), the growth inhibition was 25.6% in test [1]; 7.8% in test [2]; 17.6% in test [3]; -12% in test [4]; -5.2% in test [5]; 21.9% in test [6].

For the molecule `CC(=O)OCC1OC(n2c(=O)[nH]c(=O)c3n[nH]nc32)C(OC(C)=O)C(OC(C)=O)C1OC(C)=O` (configuration not stated), the growth inhibition is -4.2% in test [1]; 7.15% in test [2]; 3.4% in test [3]; 24.9% in test [4]; -1.05% in test [5]; -4.35% in test [6].

Consider `CC1CCC(C(C)C)C(NNC(N)=O)C1` (configuration not stated), for which the growth inhibition is 39.5% and 9.65% in test [1]; 12.7% and 3.8% in test [2]; 5% and 6.8% in test [3]; 14.3% and 3.4% in test [4]; 45% and -0.95% in test [5]; 15.9% and 9.6% in test [6].

On to `COC1=CC2CC(C#N)C2(OC)C=C1` (configuration not stated), for which the growth inhibition is -10.8% in test [1]; 5.75% in test [2]; -4.7% in test [3]; -18.2% in test [4]; -17.4% in test [5]; 1.8% in test [6].

Take `NC(CSS(=O)(=O)O)=NCCCOCc1ccccc1`: the growth inhibition in test [1] was 15.4%; in test [2], 7%; in test [3] it was 12.3%; in test [4], 10%; in test [5], 18.6%; in test [6], -7.2%.

For `C=C1C(=O)C23CC1CCC2C12CO[C@H](O)[C@H]1C(C)(C)[C@H](OC(C)=O)C[C@H]2OC3=O` (some centres not stated), the growth inhibition in test [1] was 4.75%; in test [2], 4.15%; in test [3], 1.8%; in test [4], 6.1%; in test [5], 0.85%; in test [6], -76.2%.

For `O=C(Cc1ccccc1)C(c1ccccc1)C(c1ccccc1)c1ccccc1` (configuration not stated), the growth inhibition in test [1] is -12.8%; in test [2], -11.8%; in test [3], 5.25%; in test [4], 13.6%; in test [5], -2.25%; in test [6], -1.25%.
